Rv3671c inh: Rv3671c (M. tuberculosis) protease inhibition; inhibition, % at 5.96 µM; actives 0.048% (n = 320,000); AID 2606; in the data active = inhibition above about 38%;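 note: extracellular domain of Rv3671c used as enzyme; 0% = enzyme with DMSO and 100% = no enzyme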
UGM FP inh: inhibitors of M. tuberculosis UDP-galactopyranose mutase | purified UGM, fluorescence polarization probe displacement | inhibition, % at 10 µM | P9WIQ1 | actives 0.06% (n = 320,000) | AID 504406; in the data active = inhibition above about 10%, passing the limit was not always enough
RecA intein inh: inhibitors of M. tuberculosis RecA intein splicing | AID 2221 | actives 0.75% (n = 290,000) | cell-free RecA intein splicing, fluorescence | inhibition, % (concentration not given with the values) | P9WHJ3; in the data active = inhibition above about 30%;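 note: 0% = vehicle wells and 100% = reference inhibitor control wells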
Target sequence (P9WHJ3 whole entry, looked up): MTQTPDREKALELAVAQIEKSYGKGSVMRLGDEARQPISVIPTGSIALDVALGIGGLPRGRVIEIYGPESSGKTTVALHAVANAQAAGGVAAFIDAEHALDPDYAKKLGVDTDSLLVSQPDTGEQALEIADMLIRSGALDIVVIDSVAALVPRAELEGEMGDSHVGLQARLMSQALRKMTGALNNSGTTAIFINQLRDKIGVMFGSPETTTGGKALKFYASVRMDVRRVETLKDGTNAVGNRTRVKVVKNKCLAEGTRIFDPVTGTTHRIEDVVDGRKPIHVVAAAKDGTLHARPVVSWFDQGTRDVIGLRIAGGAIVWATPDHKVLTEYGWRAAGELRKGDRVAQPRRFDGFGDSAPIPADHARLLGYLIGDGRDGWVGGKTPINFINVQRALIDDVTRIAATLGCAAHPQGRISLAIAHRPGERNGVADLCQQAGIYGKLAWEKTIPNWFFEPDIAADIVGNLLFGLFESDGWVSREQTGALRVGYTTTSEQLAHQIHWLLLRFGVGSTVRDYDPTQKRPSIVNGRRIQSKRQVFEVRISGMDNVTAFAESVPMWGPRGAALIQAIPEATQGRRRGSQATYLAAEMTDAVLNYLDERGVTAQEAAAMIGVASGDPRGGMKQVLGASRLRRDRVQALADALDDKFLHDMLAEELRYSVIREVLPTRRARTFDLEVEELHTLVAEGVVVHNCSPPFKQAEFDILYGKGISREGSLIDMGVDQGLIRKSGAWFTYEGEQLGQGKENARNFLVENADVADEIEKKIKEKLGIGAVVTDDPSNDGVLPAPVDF
Mtb betalactam: beta-lactam sensitization of Mtb H37Rv | M. tuberculosis H37Rv growth with meropenem, percent inhibition | inhibition, % at 25 µM | actives 0.27% (n = 330,000); call rule not given here;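 note: growth measured after seven days incubation then overnight dye step; 0% = bacteria only wells and 100% = bacteria with antibiotic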
CCHF vOTU inh-1: blocks the CCHF virus ovarian tumor domain protease; CCHFV vOTU protease, Pep-AMC fluorescence; actives 0.55% (n = 370,000); inhibition, % at 11.5 µM; note: 0% = vehicle wells with enzyme and 100% = no enzyme wells
CCHF vOTU inh-2: confirmation of CCHF virus vOTU protease inhibitors. shares compounds with CCHF vOTU inh-1. Recombinant CCHFV vOTU, Pep-AMC fluorescence. inhibition, % at 11.5 µM. actives 17% (n = 1,900). AID 686976
Numbers without * were called inactive; ? = inconclusive; · = no result given. In the library only some 1.2% were active in any assay of this set; here they are far more common. Cut-off read from the data, not from the text of the source, unless noted: active = inhibition above about 30%; inactive = the rest.

SMILES	Rv3671c inh	UGM FP inh	RecA intein inh	Mtb betalactam	CCHF vOTU inh-1	CCHF vOTU inh-2
COC(=O)N1C[C@H](OC)[C@H]2C[C@@H]1c1ccccc1O2	·	·	·	·	-0.3	·
O=C1CCCN1CCCNCCCn1cnc2c(OCc3ccccc3)ncnc21	·	·	·	·	-6.3	·
COC(=O)[C@]12C[C@H](CC(=O)N3CCN(C(=O)c4ccco4)CC3)C(=O)N(Cc3ccco3)C1=C[C@H](C(C)(C)C)O[C@@H]2C	·	·	·	·	3.1	·
CCN(CC)C(=O)CC[C@H]1CC[C@]2(CCCN(C(=O)c3ccc4ccccc4n3)C2)O1	·	·	·	·	0.7	·
O=C(Cn1ncc2c3ccccc3n(Cc3ccc(F)cc3)c2c1=O)N1CCN(c2ncccn2)CC1	-3.3	-0.8	4.2	91.7	34.0*	-18.5
COc1ccc(-c2nnc(SCC(=O)N/N=C\C=C/c3ccco3)n2-c2ccc(C)cc2)cc1	·	·	·	·	18.1	·
COCCN1Cc2cc(C(=O)OC)c3c(c2C1=O)c1cc(OC)ccc1n3C(=O)c1ccccc1	·	·	·	·	2.7	·
CS(=O)(=O)N(Cc1ccccc1)c1ccc(C(=O)NCC2CCCO2)cc1 (stereo unspecified)	-2.3	1.7	5.0	-14.1	35.0*	-6.0
COC(=O)[C@]12C[C@H](CC(=O)NCCCCc3ccccc3)C(=O)N(Cc3ccc(Cl)cc3Cl)C1=C[C@H](C(C)(C)C)O[C@@H]2C	·	·	·	·	24.2	·
COC(=O)CSc1nnc(-c2ccc(NS(=O)(=O)c3c(C(C)C)cc(C(C)C)cc3C(C)C)cc2)o1	·	·	·	·	23.9	·
Cc1nn(CCC(=O)NNC(=O)Nc2ccccc2F)c(C)c1[N+](=O)[O-]	·	·	·	·	-6.0	·
CCN(CC)C(=O)CC[C@@H]1CC[C@]2(CCCN(C(=O)c3cccnc3)C2)O1	·	·	·	·	5.4	·
CCN=C1NC(c2ccc(F)cc2)C(C(=O)OC)=C(C)N1Cc1cccc(C(F)(F)F)c1 (stereo unspecified)	·	·	·	·	36.1*	-12.4
O=C(Nc1ccc(O)cc1C(=O)O)c1ccc(NC(=O)c2ccco2)cc1	0.5	6.3	·	-11.7	36.9*	-3.4
Cc1ccc(/C=C/C(=O)Nc2nccs2)o1	2.5	2.4	7.6	1.5	51.1*	1.6
CCCCCCCCN1C(=O)[C@@H](CC(=O)NCCCOC)C[C@@]2(C(=O)OC)C1=C[C@H](C(C)(C)C)O[C@@H]2C	·	·	·	·	36.3*	11.9
COC(=O)[C@]12C[C@H](CC(=O)NCCC(C)C)C(=O)N(CCc3ccc(OC)c(OC)c3)C1=C[C@H](C(C)C)O[C@@H]2C1CC1	·	·	·	·	17.9	·
O=c1c2ccccc2n(Cc2ccno2)n1[C@@H](Cc1ccccc1)Cn1cc(C2CCCC2)nn1	·	·	·	·	-5.5	·
COC(=O)c1c(N)sc(Cc2ccccc2)c1C	8.9	0.7	15.0	10.2	-1.5	·
O=C(CNC(=O)Cc1ccccc1)NCC(=O)OCC(=O)c1cccc2ccccc12	-4.5	0.3	-2.5	-12.8	31.0*	-16.5
Cc1cc(C(=O)N/N=C/c2ccc([N+](=O)[O-])s2)c2ccccc2n1	-12.7	-2.3	-5.9	98.7	30.5*	-6.5
Cc1nnc(N/N=C/c2ccc([N+](=O)[O-])cc2)n1N	4.2	4.3	3.7	18.2	121.6*	-6.3
COc1cc(/C=N/NC(=O)[C@H](Cc2c[nH]c3ccccc23)NC(=O)OCC(C)C)cc([N+](=O)[O-])c1O	5.3	-2.3	-0.3	11.8	36.2*	-0.1
COc1ccc2c(c1)CN1C(=O)N(Cc3ccc(F)cc3)S(=O)(=O)CC21 (stereo unspecified)	·	·	·	·	7.4	·
C=CCN1C(=O)[C@H](CC(=O)N2CCN(C(=O)c3ccco3)CC2)[C@@]2(C(=O)OCC)CCCC=C12	·	·	·	·	-3.2	·
SMILES	Rv3671c inh	UGM FP inh	RecA intein inh	Mtb betalactam	CCHF vOTU inh-1	CCHF vOTU inh-2
O=C(OC12CCCN(C1)/C(=C/c1cccc(Cl)c1)C2)c1ccno1 (stereo unspecified)	·	·	·	·	-2.9	·
N#Cc1c(-c2cccs2)nc(SCC(=O)c2cccs2)[nH]c1=O	-22.6	-0.4	2.9	-8.6	31.4*	-3.3
CN1CCCN(C(=O)C2CCCN(C(=O)c3ccc4c(c3)NC(=O)CS4)C2)CC1 (stereo unspecified)	·	·	·	·	-5.1	·
O=C(NC(=S)Nc1ccc(S(=O)(=O)Nc2nccs2)cc1)c1ccccc1	-4.3	-0.7	-0.7	-1.4	-8.9	·
COC(=O)C1CN(C2CCCC2)CCS(=O)(=O)N1Cc1cn(Cc2ccc(Cl)cc2)nn1 (stereo unspecified)	·	·	·	·	0.7	·
Nc1cc(S(=O)(=O)O)cc2ccc(S(=O)(=O)O)cc12	·	·	·	·	43.9*	-96.9
O=C(NCCN1CCC(Cc2ccccc2)CC1)C1CCCN(S(=O)(=O)c2ccc(Cl)s2)C1 (stereo unspecified)	·	·	·	·	10.1	·
CN(C)c1ccc(N/C=C/C(=O)C(C)(C)C)cc1	-9.0	2.7	4.0	12.2	58.9*	10.9
CN(C)CC/C=C1\c2ccccc2Sc2ccc(Cl)cc21	3.7	4.2	3.8	79.8	1.6	·
O=[N+]([O-])c1cccc2ccc(/C=C/c3cccc(Br)c3)nc12	-13.8	0.1	8.8	0.1	30.9*	-12.0
Cc1ccc(-c2nnc(SCC(=O)Nc3ccc(OCc4ccccc4)cc3)n2-c2ccc(Cl)cc2)cc1	·	·	·	·	-1.9	·
CC(C)C(C(=O)NCc1ccco1)N(C(=O)CNS(=O)(=O)c1ccccc1)c1ccccc1 (stereo unspecified)	-1.4	3.2	-0.3	-8.0	33.9*	-13.4
COc1cc(/C=N/NC(=O)c2ccncc2)c([N+](=O)[O-])cc1OC	5.4	-2.0	-0.5	98.6	9.2	·
O=C1C=C(O)c2[nH]c(=O)ccc2C1=O	·	·	·	·	95.5*	66.8*
Cc1cc(N)n(-c2ccc([N+](=O)[O-])cc2)n1	3.4	-1.3	0.7	2.0	15.1	·
CCCCCCN1C[C@H](n2cc(COC(=O)c3ccccc3)nn2)[C@@H](O)C[C@@H]1c1ccc(Cl)cc1	·	·	·	·	32.4*	10.8
O=[N+]([O-])c1cc2ccccc2c(O)c1O	·	·	·	·	82.6*	-19.9
Oc1ccc2ccccc2c1C1Nc2cccc3cccc(c23)N1	-4.7	-1.9	-2.0	95.8	·	·
Cc1cc(C(=O)N/N=C/c2ccc([N+](=O)[O-])cc2)c2ccccc2n1	-1.3	0.4	-0.9	-3.0	3.2	·
CCC1(CC)NC(=O)N(CC(=O)OC(C)C(=O)Nc2cc([N+](=O)[O-])ccc2OC)C1=O (stereo unspecified)	1.4	-2.7	-3.6	?	30.5*	-4.6
Cc1cc(OCC(C)CN2CCC(C(O)(c3ccccc3)c3ccccc3)CC2)ccc1Br (stereo unspecified)	·	·	·	·	2.5	·
Cc1[nH]c2ccc(F)cc2c(=O)c1SC(F)(F)C(F)F	3.4	-1.3	-1.5	-3.6	29.9*	-19.2
COc1cc(C=NN=c2sc3ccccc3n2C)ccc1OCCO	·	·	·	·	24.0	·
